The results in this text go back to PubChem BioAssay (EPA / NIEHS).

As a reminder, the AC50 is the concentration at which the activity in the assay is half-maximal.

Inconclusive results are not listed. Calls of active or inactive are those of the source. How the source made its calls, unless noted: active means hit-call score of the fitted dose curve at least 0.9, where 1 is the maximum; inconclusive means response in the unintended direction; inactive means score below 0.9.

The target in experiment [1] is PGR (gene 5241) (UniProt P06401). The experiment in a line: TOX21_PR_BLA_Followup_Agonist_ratio: Tox21 HEK293 Progesterone Receptor (PR) Agonism Beta-lactamase Follow-Up Assay, Ratio (AID 2283933). A digest of the protocol:
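PR-UAS-bla HEK293T cells in medium with 2% charcoal-stripped FBS were dosed after 6 h plating and incubated 16 h at 37C. LiveBLAzer FRET substrate was added for 2 h at room temperature. Cleaved/uncleaved substrate ratio fitted against DMSO; CellTiter-Glo viability run in the same wells.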

For experiment [2] the target is unchanged. As to the kind of experiment: TOX21_PR_BLA_Followup_Antagonist_ratio: Tox21 HEK293 Progesterone Receptor (PR) Antagonism Beta-lactamase Follow-Up Assay, Ratio (AID 2283934). A digest of the protocol: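 PR-UAS-bla HEK293T cells, 3,000/well in 2% charcoal-stripped FBS, given compound plus 1nM R5020 agonist for 16 hr at 37C. Beta-lactamase FRET substrate 2 hours, ratio cleaved/uncleaved fluorescence; viability by CellTiter-Glo in same wells.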

Experiment [3] can be described thus: TOX21_PR_BLA_Followup_Antagonist_viability: Viability Assessment in the Tox21 HEK293 Progesterone Receptor (PR) Antagonism Beta-lactamase Follow-Up Assay (AID 2283936).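 Further: hits lower the luminescence signal meaning cytotoxicity.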 A digest of the protocol: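 PR-UAS-bla HEK293T cells (3,000/well, 2% charcoal-stripped FBS) given compound plus R5020 agonist, 16 h at 37C. CellTiter-Glo added after bla read, 30 min at room temperature; luminescence loss indicates cytotoxicity.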

Experiment [4] has as its target PGR (gene 5241) (UniProt P06401). As to the kind of experiment: TOX21_PR_LUC_Followup_Agonist: Tox21 HEK293 Progesterone Receptor (PR) Agonism Luciferase Follow-Up Assay (AID 2283937; active means hit-call score of the fitted dose curve at least 0.9, where 1 is the maximum; inactive means score below 0.9). Put shortly:
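HEK293-PR-A-luc cells, conditioned 5 days in 10% charcoal-stripped FBS medium, seeded 3,000/well for 5 h, then compound-treated 16 h at 37C. ONE-Glo luminescence read after 30 min at room temperature; gain of signal versus DMSO.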

A short description of experiment [5]: TOX21_PR_LUC_Followup_Antagonist_viability: Viability Assessment in the Tox21 HEK293 Progesterone Receptor (PR) Antagonism Luciferase Follow-Up Assay (AID 2283940). Put shortly: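 HEK293-PR-A-luc cells kept in charcoal-stripped FBS medium were plated 5 h before compound addition, then exposed 16 h at 37C; viability read as cellular ATP by luciferase luminescence, loss of signal indicating cytotoxicity.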

The nature of experiment [6]: TOX21_PR_LUC_Followup_Agonist_viability: Viability Assessment in the Tox21 HEK293 Progesterone Receptor (PR) Agonism Luciferase Follow-Up Assay (AID 2283941).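 Further: loss of signal means cytotoxicity so actives lower viability.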 A digest of the protocol: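 HEK293-PR-A-luc cells, kept in 10% charcoal-stripped FBS medium, were treated with compounds for 16 h at 37C. Viability read as cellular ATP by luciferase-coupled luminescence; loss of signal indicates cytotoxicity.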

In experiment [7] the target is Cellular tumor antigen p53 (Homo sapiens) (UniProt P04637). The experiment in a line: TOX21_p53_BLA_p4_ratio: Tox21 HCT-116 p53 Agonism Beta-lactamase Assay, Ratio, Phase 4 (AID 2283601). A digest of the protocol: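 Signal is the blue/green (460nm/530nm) ratio of cleaved versus uncleaved CCF4-AM substrate, read after 2 h substrate loading. Cells were HCT116 carrying the p53-responsive beta-lactamase reporter, dosed 16 h at 37C, 5% CO2; CellTiter-Glo measured in parallel.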

In experiment [8] the target is Thyroid hormone receptor alpha (Rattus norvegicus) + Thyroid hormone receptor beta (Rattus norvegicus) (UniProt P18113+P63059). The experiment in a line: TOX21_TR_LUC_GH3_Agonist_Followup: Tox21 GH3 Thyroid Hormone Receptor Agonism Luciferase Follow-Up Assay (AID 2283939). A digest of the protocol:
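Rat GH3 cells (1,500/well) in serum-free assay medium, treated with 15-point series, 92 uM to 5 nM final, for 24 h at 37C. Luciferase via ONE-Glo luminescence; gain of signal fitted against DMSO, T3 positive control.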

The next experiment addresses THRA (gene 7067) (UniProt P10827). The experiment in a line: TOX21_TRA_COA_Agonist_Followup_ratio: Tox21 Thyroid Hormone Receptor alpha Agonism through Coactivator Recruitment Follow-Up Assay, Ratio (AID 2283948; active means hit-call score of the fitted dose curve at least 0.9, where 1 is the maximum; inactive means score below 0.9). A digest of the protocol:
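Follow-up specificity assay in which TRα ligand-binding domain, expressed as a GST fusion, recruits a fluorescein-labelled SRC-2 peptide. Energy transfer from a terbium anti-GST antibody gives the acceptor/donor ratio, fitted upward relative to DMSO.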

In experiment [9] the target is THRB (gene 7068) (UniProt P10828). As to the kind of experiment: TOX21_TRB_BLA_Agonist_Followup_ratio: Tox21 Thyroid Hormone Receptor beta Agonism Beta-lactamase (BLA) Follow-Up Assay, Ratio (AID 2283954). A digest of the protocol: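 Human TRβ LBD–GAL4 DBD fusion in GeneBLAzer UAS-bla HEK293T cells; 11 concentrations in triplicate, 18 h at 37°C/5% CO2, T3 as agonist control. CCF4-AM substrate 2 h at room temperature; 460:530 nm ratio fitted for gain of signal versus DMSO.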

Experiment [10] shares this target. As to the kind of experiment: TOX21_TRB_COA_Agonist_Followup_ratio: Tox21 Thyroid Hormone Receptor beta Agonism through Coactivator Recruitment Follow-Up Assay, Ratio (AID 2283963; active means hit-call score of the fitted dose curve at least 0.9, where 1 is the maximum; inactive means score below 0.9). Put shortly: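 Agonism is measured as coactivator recruitment in a purified-protein TR-FRET format, using GST-TRβ LBD at 5.0 nM, fluorescein-SRC-2 peptide at 200 nM and Tb-labeled anti-GST antibody at 2 nM. Values are 520:495 nm ratios relative to DMSO (0%) and T3 (100%).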

For experiment [11], the target named is Retinoic acid receptor RXR-alpha (Homo sapiens) (UniProt P19793). As to the kind of experiment: TOX21_TR_RXR_BLA_Agonist_Followup_ratio: Tox21 Thyroid Hormone Receptor beta Retinoid X Receptor alpha (RXRa) Agonism Beta-lactamase (BLA) Follow-Up Assay, Ratio (AID 2283968). Put shortly:
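RXRa-UAS-bla HEK293T cells, 5 h attachment at 37C/5% CO2, then 11 concentrations in triplicate for 16 h; 9-cis retinoic acid positive control. FRET-B/GCCF4-AM substrate 2 h at room temperature; 460:530 nm ratio, fitted for gain versus DMSO.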

Experiment [12] is described as follows: TOX21_TR_RXR_BLA_Agonist_Followup_viability: Viability Assessment in the Tox21 Thyroid Hormone Receptor beta Retinoid X Receptor alpha (RXRa) Agonism Beta-lactamase (BLA) Follow-Up Assay (AID 2283970). Put shortly:
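RXRa-UAS-bla HEK293T cells, 2,500/well in phenol red-free DMEM with 2% charcoal-stripped FBS, dosed for 16 h at 37C. Viability measured by CellTiter-Glo ATP luminescence; fitted bidirectionally against DMSO baseline, loss of signal indicating cytotoxicity.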

The nature of experiment [13]: ATG_M_32_XSP2: Attagene TRANS-FACTORIAL Multi-Species (XSP2) HepG2 Assay for M19 Transcription Factor (Internal Marker) (AID 2283826). Put shortly:
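Transfected HepG2 (multiplexed GAL4-UAS reporters), 24 h chemical exposure, 3 nM 6-alpha-fluorotestosterone + 1.5 nM norgestrel added. RNA → oligo(dT) RT → PCR → 6-FAM primer extension → HpaI cut → CE. Fitted upward vs DMSO.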

The target of experiment [14] is human Androgen Receptor (AR), AR (gene 367) (UniProt P10275). As to the kind of experiment: ATG_hAR_XSP1: Attagene TRANS-FACTORIAL Multi-Species (XSP1) HepG2 Assay for human Androgen Receptor (AR) (AID 2283785).
Experiment [15] concerns the target Cellular tumor antigen p53 (Homo sapiens) (UniProt P04637). As to the kind of experiment: TOX21_p53_BLA_p5_ratio: Tox21 HCT-116 p53 Agonism Beta-lactamase Assay, Ratio, Phase 5 (AID 2283599). Put shortly: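 Beta-lactamase reporter ratio (blue 460 nm over green 530 nm, 405 nm excitation) after 2 h CCF4-AM loading, in HCT-116 cells exposed 16 h at 37 C to compounds pinned at 217-fold dilution. Increases relative to DMSO baseline scored.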

Experiment [16] can be described thus: TOX21_p53_BLA_p5_viability: Viability Assessment in the Tox21 HCT-116 p53 Agonism Beta-lactamase Assay, Phase 5 (AID 2283600). A digest of the protocol: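 4000 cells/well; 5 h pre-incubation; DMSO compounds pin-transferred, 217-fold dilution; 16 h, 37C/5% CO2; CCF4-AM 2 h RT; CellTiter-Glo 30 min RT; luminescence.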
In experiment [17] the test system is Thyroperoxidase (TPO), gene 54314. As to the kind of experiment: CCTE_Simmons_AUR_rTPO: CCTE's Amplex UltraRed Assay for Thyroperoxidase (TPO) Inhibition, Simmons Lab (AID 2283662). Put shortly:
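Endpoint is decreased Amplex UltraRed fluorescence after a 30-min, 37C reaction of rat thyroid microsomes with 300 uM H2O2. Eight test concentrations (5 nM–87.5 uM final) in 0.5% DMSO, three biological replicates each.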

Experiment [18] has as its target Luciferin 4-monooxygenase (Photinus pyralis) (UniProt P08659). As to the kind of experiment: CCTE_Simmons_QuantiLum_inhib_2: CCTE's Firefly Luciferase Inhibition Assay, Simmons Lab (AID 2283767). Put shortly:
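Cell-free recombinant firefly luciferase (5 ng/well) in 200mM potassium phosphate with 1 mg/ml BSA, 30 min at 37C with 8 concentrations from 5 nM to 87.5 uM [final], 0.5% DMSO. Luminescence read after D-luciferin (150uM)/dATP (147uM) reagent injection, pH 7.8; triplicates.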

Sequence of PGR (gene 5241) (P06401 whole entry, looked up): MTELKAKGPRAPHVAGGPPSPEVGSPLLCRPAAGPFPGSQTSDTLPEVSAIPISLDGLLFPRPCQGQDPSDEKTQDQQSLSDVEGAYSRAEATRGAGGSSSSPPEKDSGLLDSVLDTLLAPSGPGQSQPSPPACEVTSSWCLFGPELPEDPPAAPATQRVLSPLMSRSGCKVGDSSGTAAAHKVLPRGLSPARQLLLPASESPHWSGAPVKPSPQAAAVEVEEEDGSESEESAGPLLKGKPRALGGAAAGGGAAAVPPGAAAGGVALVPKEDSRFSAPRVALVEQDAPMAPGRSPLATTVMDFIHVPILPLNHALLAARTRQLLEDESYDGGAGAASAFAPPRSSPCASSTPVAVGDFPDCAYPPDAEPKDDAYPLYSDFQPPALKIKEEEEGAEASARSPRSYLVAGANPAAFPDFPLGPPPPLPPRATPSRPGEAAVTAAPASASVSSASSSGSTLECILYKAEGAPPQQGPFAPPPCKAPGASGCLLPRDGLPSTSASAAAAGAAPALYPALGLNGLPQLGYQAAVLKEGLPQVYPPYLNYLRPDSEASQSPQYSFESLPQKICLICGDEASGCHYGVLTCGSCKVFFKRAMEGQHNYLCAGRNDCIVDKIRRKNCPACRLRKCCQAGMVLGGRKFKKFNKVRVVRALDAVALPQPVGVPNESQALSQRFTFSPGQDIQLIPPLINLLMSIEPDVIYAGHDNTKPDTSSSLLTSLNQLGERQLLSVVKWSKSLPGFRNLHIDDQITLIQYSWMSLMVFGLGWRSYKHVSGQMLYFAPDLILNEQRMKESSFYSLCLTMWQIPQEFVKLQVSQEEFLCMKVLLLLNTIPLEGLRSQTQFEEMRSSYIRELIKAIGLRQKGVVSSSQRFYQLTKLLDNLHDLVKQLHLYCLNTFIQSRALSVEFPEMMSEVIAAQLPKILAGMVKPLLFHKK
Sequence of Cellular tumor antigen p53 (Homo sapiens) (P04637 whole entry, looked up): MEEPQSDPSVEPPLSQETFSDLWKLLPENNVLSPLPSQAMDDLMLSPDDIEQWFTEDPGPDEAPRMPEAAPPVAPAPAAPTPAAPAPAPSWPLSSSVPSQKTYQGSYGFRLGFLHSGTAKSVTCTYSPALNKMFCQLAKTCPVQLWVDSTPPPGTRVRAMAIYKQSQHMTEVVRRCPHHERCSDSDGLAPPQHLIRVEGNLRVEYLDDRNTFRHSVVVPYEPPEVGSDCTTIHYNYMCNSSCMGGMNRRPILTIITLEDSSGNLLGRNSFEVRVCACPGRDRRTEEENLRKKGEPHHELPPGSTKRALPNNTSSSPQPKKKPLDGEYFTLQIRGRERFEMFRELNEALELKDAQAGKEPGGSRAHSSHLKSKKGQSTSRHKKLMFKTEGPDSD
Sequence of THRB (gene 7068) (P10828 whole entry, looked up, the tested form may be a part): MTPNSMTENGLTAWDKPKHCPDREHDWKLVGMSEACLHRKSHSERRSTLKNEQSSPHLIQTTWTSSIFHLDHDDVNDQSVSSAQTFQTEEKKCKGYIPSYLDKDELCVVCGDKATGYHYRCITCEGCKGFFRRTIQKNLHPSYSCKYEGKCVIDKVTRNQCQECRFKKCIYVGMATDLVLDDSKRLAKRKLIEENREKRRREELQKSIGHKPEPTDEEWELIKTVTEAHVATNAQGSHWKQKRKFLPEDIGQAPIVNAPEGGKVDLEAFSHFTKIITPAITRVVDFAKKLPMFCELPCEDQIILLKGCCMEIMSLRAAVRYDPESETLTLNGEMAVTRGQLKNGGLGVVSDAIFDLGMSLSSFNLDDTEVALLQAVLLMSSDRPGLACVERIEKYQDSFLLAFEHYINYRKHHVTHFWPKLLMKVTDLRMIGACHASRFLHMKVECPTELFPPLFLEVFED
Sequence of Luciferin 4-monooxygenase (Photinus pyralis) (P08659 whole entry, looked up): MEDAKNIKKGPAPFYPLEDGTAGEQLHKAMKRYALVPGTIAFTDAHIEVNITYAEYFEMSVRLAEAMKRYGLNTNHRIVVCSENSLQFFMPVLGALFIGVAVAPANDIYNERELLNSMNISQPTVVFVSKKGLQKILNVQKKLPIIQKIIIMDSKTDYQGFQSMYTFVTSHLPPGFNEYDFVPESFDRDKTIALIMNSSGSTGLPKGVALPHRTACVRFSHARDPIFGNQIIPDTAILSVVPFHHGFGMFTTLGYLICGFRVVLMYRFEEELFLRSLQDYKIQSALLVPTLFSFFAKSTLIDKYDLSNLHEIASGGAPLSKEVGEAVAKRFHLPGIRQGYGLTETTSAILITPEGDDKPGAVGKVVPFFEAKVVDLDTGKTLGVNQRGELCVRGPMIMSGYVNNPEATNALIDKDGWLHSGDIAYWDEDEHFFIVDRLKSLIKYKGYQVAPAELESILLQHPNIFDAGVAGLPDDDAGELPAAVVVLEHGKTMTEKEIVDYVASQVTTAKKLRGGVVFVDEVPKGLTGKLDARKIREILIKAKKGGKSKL
Sequence of Retinoic acid receptor RXR-alpha (Homo sapiens) (P19793 whole entry, looked up): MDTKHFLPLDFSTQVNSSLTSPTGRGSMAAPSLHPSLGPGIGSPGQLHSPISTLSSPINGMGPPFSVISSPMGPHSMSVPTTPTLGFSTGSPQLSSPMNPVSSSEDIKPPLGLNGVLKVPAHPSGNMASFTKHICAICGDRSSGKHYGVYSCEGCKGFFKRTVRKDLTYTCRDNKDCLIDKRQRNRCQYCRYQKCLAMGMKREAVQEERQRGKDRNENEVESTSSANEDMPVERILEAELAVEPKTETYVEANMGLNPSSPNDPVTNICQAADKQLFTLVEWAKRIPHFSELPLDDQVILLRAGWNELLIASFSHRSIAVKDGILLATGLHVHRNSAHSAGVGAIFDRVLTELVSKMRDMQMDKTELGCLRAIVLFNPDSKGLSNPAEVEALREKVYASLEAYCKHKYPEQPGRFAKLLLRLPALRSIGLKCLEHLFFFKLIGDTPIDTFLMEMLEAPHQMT
Sequence of THRA (gene 7067) (P10827 whole entry, looked up, the tested form may be a part): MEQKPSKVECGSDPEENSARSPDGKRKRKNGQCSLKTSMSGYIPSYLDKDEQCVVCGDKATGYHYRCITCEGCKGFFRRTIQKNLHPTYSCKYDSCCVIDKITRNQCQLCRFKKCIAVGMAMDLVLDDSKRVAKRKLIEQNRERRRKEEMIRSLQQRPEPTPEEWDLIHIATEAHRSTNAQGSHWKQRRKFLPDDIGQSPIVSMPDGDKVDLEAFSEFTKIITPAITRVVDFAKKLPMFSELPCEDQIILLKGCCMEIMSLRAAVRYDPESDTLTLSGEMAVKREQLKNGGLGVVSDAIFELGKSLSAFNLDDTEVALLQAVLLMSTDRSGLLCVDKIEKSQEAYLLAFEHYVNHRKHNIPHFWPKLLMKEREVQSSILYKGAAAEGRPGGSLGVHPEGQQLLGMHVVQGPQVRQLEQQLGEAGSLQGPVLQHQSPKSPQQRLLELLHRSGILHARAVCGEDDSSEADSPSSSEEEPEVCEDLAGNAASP
Sequence of human Androgen Receptor (AR), AR (gene 367) (P10275 whole entry, looked up): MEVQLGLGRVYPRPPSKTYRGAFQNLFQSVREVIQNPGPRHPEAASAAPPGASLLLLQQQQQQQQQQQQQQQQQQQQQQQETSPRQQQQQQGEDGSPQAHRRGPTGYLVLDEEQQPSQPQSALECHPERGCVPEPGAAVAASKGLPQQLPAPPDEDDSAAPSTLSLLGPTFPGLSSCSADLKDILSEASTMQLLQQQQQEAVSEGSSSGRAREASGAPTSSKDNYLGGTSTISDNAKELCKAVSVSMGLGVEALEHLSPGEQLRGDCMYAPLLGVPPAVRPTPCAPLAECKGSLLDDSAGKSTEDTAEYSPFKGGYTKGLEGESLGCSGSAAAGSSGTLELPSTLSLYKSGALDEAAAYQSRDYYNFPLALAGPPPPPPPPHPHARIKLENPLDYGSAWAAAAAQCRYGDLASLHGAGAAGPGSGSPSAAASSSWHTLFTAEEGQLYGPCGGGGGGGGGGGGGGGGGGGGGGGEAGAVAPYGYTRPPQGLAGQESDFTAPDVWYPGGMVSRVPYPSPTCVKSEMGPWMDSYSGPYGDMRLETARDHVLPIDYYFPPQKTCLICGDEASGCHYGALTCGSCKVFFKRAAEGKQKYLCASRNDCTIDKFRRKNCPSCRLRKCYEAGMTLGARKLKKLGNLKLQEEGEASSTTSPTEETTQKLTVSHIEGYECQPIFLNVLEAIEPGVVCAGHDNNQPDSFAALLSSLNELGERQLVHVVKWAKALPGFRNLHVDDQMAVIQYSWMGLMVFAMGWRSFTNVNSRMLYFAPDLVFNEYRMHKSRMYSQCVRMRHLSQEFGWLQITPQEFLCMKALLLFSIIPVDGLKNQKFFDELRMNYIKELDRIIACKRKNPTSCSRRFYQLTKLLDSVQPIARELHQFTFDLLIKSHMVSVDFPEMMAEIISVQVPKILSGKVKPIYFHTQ

In the case of `C[C@]12Cc3cn[nH]c3C[C@@H]1CC[C@@H]1[C@@H]2CC[C@@]2(C)[C@H]1CC[C@]2(C)O`, the AC50 with PGR (gene 5241) [1] was 6.44 µM (active); with PGR (gene 5241) [4], 3.48 µM (active). Further, the outcome (with PGR (gene 5241) [2]; in [3]; in [5]; in experiment [6]) was inactive.

Consider `O=C(O)CCCCCCNC1c2ccccc2CCc2ccccc21`, for which the result (in [7]; in experiment [8]; with THRB (gene 7068) [9]; in experiment [11]; in experiment [12]) was inactive. For the same compound, the AC50 is 23.8 µM (active) in the experiment with THRA (gene 7067) and 13.2 µM (active) in the experiment with THRB (gene 7068) [10].

For the compound `CC1COC2(c3ccccc3Cl)c3cc(Cl)ccc3NC(=O)CN12` (stereo not drawn), the result (with PGR (gene 5241) [2]; in experiment [3]; in experiment [5]) was inactive.

Turning to `Oc1ccccc1Cc1ccccc1O`, the outcome in experiment [13] was inactive.

`CCCOC(=O)c1ccc(O)cc1`: the compound was classed as inactive in [13].

As for `C(=C(c1ccccc1)c1ccccc1)c1ccccc1`, the compound was called inactive in experiment [13].

Take `CCCCCCCCCCCCN`: the result in [13] was inactive.

Take `C[C@]12CC[C@H]3[C@@H](CCC4=CC(=O)CC[C@@]43C)[C@@H]1CC[C@@H]2O`: the result in [7] was inactive.

As for `CC1(C)C(C=C(Cl)Cl)C1C(=O)OCc1cccc(Oc2ccccc2)c1` (stereo not drawn), the result in [14] was inactive.

Take `Clc1ccc(C(Cl)(Cl)Cl)c(Cl)c1`: the outcome in experiment [7] was inactive.

As for `O=C(Oc1ccccc1)c1ccc(O)cc1`, in experiment [13], the compound was called inactive.

On to `COc1ccc2[nH]cc(CCN(C(C)C)C(C)C)c2c1`, for which the outcome in experiment [15] and in [7] was inactive.

On to `CN=C=O`, for which the result in [7] was inactive.

Regarding `Oc1ccc2cc(SSc3ccc4cc(O)ccc4c3)ccc2c1`, the compound was called inactive in [13].

As for `O=C1Nc2ccc(Cl)cc2C(c2ccccc2Cl)=NC1O` (stereo not drawn), the outcome in experiment [7] was inactive.

On to `Cc1cc(OC(=O)N(C)C)nn1C(=O)N(C)C`, for which the outcome in experiment [15], in experiment [16] and in experiment [7] was inactive.

In the case of `COc1ccn(C)c(=O)c1C#N`, the call in experiment [17] and in [18] was inactive.

As for `C[C@]12CC[C@H]3[C@@H](CCC4=CC(=O)CC[C@@H]43)[C@@H]1CC[C@@H]2OC(=O)CCC1CCCCC1`, the AC50 with PGR (gene 5241) [1] is 2.39 µM (active); in the experiment with PGR (gene 5241) [4], 0.0731 µM (active). Moreover, the result (in the experiment with PGR (gene 5241) [2]; in [3]; in [5]; in experiment [6]) was inactive.

In the case of `c1ccc(B(c2ccccc2)c2ccccc2)cc1`, the result in experiment [13] was inactive.

Turning to `C#C[C@]1(O)CC[C@H]2[C@@H]3CCC4=CC(=O)CC[C@@H]4[C@H]3CC[C@@]21CC`, in experiment [13], the compound was classed as inactive.

With `CCCCC(CC)COC(=O)c1ccc(O)cc1` (stereo not drawn), the outcome in experiment [13] was inactive.
